Screens: PubChem BioAssay, National Center for Advancing Translational Sciences (NCATS)
G9a inh: blocks human histone lysine methyltransferase G9a | Q96KQ7 | G9a H3K9 monomethylation, AlphaScreen, 2 h | Potency, µM (top dose mostly 102 µM), without a hit: at the top dose activity, negative = inhibition, usual class: inhibitors | 350,000 compounds, 8.8% hits | AID 504332; further: potency means the concentration at half of the fitted maximal effect; on the % scale 0 is the no-effect control and ±100 the full control effect; nearly all actives have a fitted effect of over 75% in size
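AlphaScreen read-out: biotin-H3K9 peptide (500 nM) methylation by 20 nM enzyme with 20 uM SAM, 2 h at room temperature after 15 min compound preincubation; anti-monomethyl H3K9 antibody plus donor/acceptor beads, 10 min dark.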
PI5P4Ka inh: inhibitors of human PI5P4K alpha; P48426; PI5P4Kalpha enzyme, ADP-Glo luminescence, 60 min; stronger effect = lower value; max response, %; 330,000 compounds, 1.2% hits; AID 652105; active means max response of -50% or lower; inconclusive means between -30% and -50%; inactive means -30% or higher; further: value at the top dose of about 77 µM; on the % scale 0 is the no-effect control and ±100 the full control effect
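Enzyme plus substrate dispensed, test compounds pinned in, then ATP (5 microM final) added. After 60 min at RT, ADP-Glo reagent 1 for 45 min and reagent 2 for 30 min preceded luminescence imaging.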
JMJD2A Tudor: JMJD2A Tudor domain (human) inhibition. Potency, µM (highest dose often 114 µM), for inactives: at the highest dose activity change, negative = inhibition, usual class: inhibitors. 390,000 compounds, 4.4% hits. O75164. AlphaScreen JMJD2A-Tudor / H3K4me3 peptide binding. AID 504339; further: potency means the concentration at half of the fitted maximal effect; on the % scale 0 is the no-effect control and ±100 the full control effect; nearly all actives have a fitted effect of over 50% in size
Target sequence (O75164 whole entry, looked up, the tested form may be a part): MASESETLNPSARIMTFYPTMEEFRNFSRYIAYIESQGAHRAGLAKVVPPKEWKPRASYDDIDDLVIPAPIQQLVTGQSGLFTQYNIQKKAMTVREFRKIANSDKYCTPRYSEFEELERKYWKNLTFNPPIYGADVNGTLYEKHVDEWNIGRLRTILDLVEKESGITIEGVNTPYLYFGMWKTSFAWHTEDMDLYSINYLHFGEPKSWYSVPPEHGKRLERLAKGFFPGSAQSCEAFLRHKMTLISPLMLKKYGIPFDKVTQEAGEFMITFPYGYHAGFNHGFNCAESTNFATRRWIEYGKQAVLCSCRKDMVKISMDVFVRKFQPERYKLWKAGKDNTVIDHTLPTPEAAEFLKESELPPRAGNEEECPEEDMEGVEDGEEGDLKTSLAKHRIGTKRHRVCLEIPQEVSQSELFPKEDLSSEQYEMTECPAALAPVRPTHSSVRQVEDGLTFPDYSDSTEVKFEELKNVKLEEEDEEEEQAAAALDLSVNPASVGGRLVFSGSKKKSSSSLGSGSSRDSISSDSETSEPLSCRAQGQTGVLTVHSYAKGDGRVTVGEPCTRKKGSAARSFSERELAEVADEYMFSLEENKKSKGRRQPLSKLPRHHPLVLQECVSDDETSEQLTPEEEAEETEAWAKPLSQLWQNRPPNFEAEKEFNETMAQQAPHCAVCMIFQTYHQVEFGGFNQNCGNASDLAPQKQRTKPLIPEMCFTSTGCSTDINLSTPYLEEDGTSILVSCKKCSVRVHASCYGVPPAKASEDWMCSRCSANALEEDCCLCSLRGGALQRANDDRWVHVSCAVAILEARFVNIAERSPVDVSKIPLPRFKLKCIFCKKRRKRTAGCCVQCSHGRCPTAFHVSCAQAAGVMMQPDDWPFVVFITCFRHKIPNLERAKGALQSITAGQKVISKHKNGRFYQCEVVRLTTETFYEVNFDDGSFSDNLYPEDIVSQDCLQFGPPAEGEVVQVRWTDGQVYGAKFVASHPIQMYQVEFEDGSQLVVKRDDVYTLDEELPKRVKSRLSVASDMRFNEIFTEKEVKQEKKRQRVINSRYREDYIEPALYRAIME
PLK1 PBD block: inhibitors of human PLK1 polo-box domain binding. Plk1 PBD binding of FITC phosphopeptide, fluorescence polarization. 360,000 compounds, 2.8% hits. Potency, µM, for the others: max response, negative = inhibition, most hits filed as inhibitors. AID 720504; further: potency means the concentration at half of the fitted maximal effect; series mostly up to about 57 µM; on the % scale 0 is the no-effect control and ±100 the full control effect; nearly all actives have a fitted effect of over 65% in size
HP1b chromo inh: inhibitors of HP1-beta chromodomain binding to methylated histone tails | P83916 | AlphaScreen HP1-beta / biotin-H3K9me3 peptide binding | Potency, µM (series often up to 114 µM), for inactives: top-dose activity change, negative = inhibition, actives largely listed as inhibitors | 390,000 compounds, 0.56% hits | AID 540317; further: potency means the concentration at half of the fitted maximal effect; nearly all actives have a fitted effect of over 70% in size
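AlphaScreen: HP1-beta (50 nM) preformed 30 min with biotin-H3(1-18)K9me3 peptide (50 nM) in PBS pH 7.4, 0.01% Tween-20. Compound added for 30 min at RT, then streptavidin donor/nickel chelate acceptor beads (10 ug/mL) for 30 min.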
BAZ2B block: inhibitors of human BAZ2B bromodomain; 360,000 compounds, 4.4% hits; Q9UIF8; Potency, µM (series often up to 114 µM), for inactives: at the top dose activity change, negative = inhibition, usual class: inhibitors; AlphaScreen BAZ2B-H3K14Ac peptide displacement; further: potency means the concentration at half of the fitted maximal effect; on the % scale 0 is the no-effect control and ±100 the full control effect; nearly all actives have a fitted effect of over 60% in size
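Compounds, titrated to a top concentration of 110 uM, were incubated 30 min at room temperature with preformed BAZ2B/acetyl-K14 H3 peptide complex (50 nM each). Proximity signal was measured by AlphaScreen after 20 min with beads.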
Numbers without * were called inactive; ? = inconclusive; · = not tested or not shown; [ ] = dose if it differs, or a comment. Only some compounds are listed: those with a hit (about 12% of all), similar ones and a draw of the others. Unless noted, the call rests on the fitted dose curve; in most records, active means well fitted curve in the direction sought with a large enough effect; inconclusive means small, poorly fitted or top-dose-only effect, or another doubt; inactive means no such curve, though single readings can be large; an effect the other way counts as inactive or inconclusive.

SMILES | G9a inh | PI5P4Ka inh | JMJD2A Tudor | PLK1 PBD block | HP1b chromo inh | BAZ2B block
C/C(=N\NC(=O)c1ccccc1O)C1C(=O)c2ccccc2C1=O | 17.5%[12.7 µM] | -2.7 | 8.4% | -1.3% | 23.4% | ?
O=C(O)c1ccccc1-c1nc(-c2ccccc2)c(-c2ccccc2)[nH]1 | ? | -0.6 | -17.9% | -5.1% | 7.7% | ?
Cc1ccc(NC(=O)CN(C)C(=O)Cc2coc3cc(C)c(C)cc23)cc1 | · | 5.4 | -23.0% | -3.4% | 12.2% | ·
COc1cc2c(cc1OC)CN(C1CC(=O)N(c3c(C)cccc3C)C1=O)CC2 (stereo not given) | 79.4µM* | -28.6 | -32.4% | -14.9% | 7.1% | -22.7%
COc1ccc(CNc2ccc3c(c2)CCC3)cc1Br | 35.5µM* | 1.7 | -23.9% | 5.0% | 15.0% | -26.3%
Cc1cc2c(c(=O)n1Cc1ccccc1)C1O[C@](c3ccsc3)(Cc3ccccc31)O2 | · | · | · | · | · | 10.0%[22.9 µM]
CN(Cc1cccs1)C(=O)CN1CCN(S(=O)(=O)c2ccc3c(c2)OCCCO3)CC1 | 44.7µM* | -6.7 | -7.6% | -7.0% | 17.1% | 0.7%
CCOC(=O)Cn1c(=O)oc2cc(S(=O)(=O)Nc3ccccc3F)ccc21 | -1.7%[59 µM] | · | 4.0% | · | 39.9% | 0.3%
COc1ccc(O)c(/C=N/N2CCCCC2)c1 | 50.1µM* | -0.1 | 50.1µM* | -18.8% | 3.9% | 50.1µM*
CN(C)c1oc(-c2ccc(Cl)cc2)nc1S(=O)(=O)c1ccccc1 | -18.0%[59 µM] | ? | 79.4µM* | -19.7% | ? | ?
COC(=O)c1ccc2c(c1)SC1=C(CCCC1=O)N2 | ? | -0.1 | -35.9% | -22.6% | -28.1% | 39.8µM*
CCOc1ccccc1-c1cc(-c2n[nH]c(=S)n2CC)c2ccccc2n1 | 10µM* | -2.7 | 44.7µM* | -17.0% | 16.6% | -37.3%
O=C(c1cccc(S(=O)(=O)N2CCOCC2)c1)N1CCN(Cc2ccc3c(c2)OCO3)CC1 | 39.8µM* | -0.9 | -10.9% | -1.8% | 14.6% | -25.9%
Cc1cccnc1NC(=O)Cn1nc(-c2ccccc2)oc1=S | 50.1µM* | -8.5 | 79.4µM* | 23.8µM* | 5.9% | 21.1%
CSc1ncc2c(n1)-c1ccccc1N(Cc1ccc(Cl)cc1)S2(=O)=O | -4.9%[59 µM] | · | 15.9% | · | 68.8% | 9.9%
Cn1nnnc1SCCCNCc1cccc(OCc2ccccc2F)c1 | -25.1%[59 µM] | · | -22.8% | · | 33.7% | ?
O=C(N/N=C1\CCCc2c1[nH]c1ccc(Cl)cc21)c1ccncc1 | 6.1%[59 µM] | -8.7 | -15.4% | 7.7% | 36.1% | -10.0%
C/C(=N\NC(N)=O)C1(C)CCCCC1 | 13.9% | · | -2.2% | 0.4% | 22.8% | 9.5%
Cc1ccc(NC(=O)Cn2cc3c(n2)CCCCC3)cc1 | -4.0%[59 µM] | · | 2.7% | · | 24.8% | -24.5%
N#C/C(=C\c1ccc(N2CCOCC2)o1)C(=O)NCCc1ccccc1 | 31.6µM* | 9.2 | -31.7% | 92.3% | 20.6% | -27.3%
Cc1cc(C)cc(NC(=O)C2CCN(C(=O)[C@@H]3Cc4ccccc4CN3)CC2)c1 | 50.1µM* | -25.7 | 22.4µM* | 4.74µM* | 29.9% | ?
O=C1Nc2ccccc2S/C1=C/NCc1ccccc1Cl | 31.6µM* | 0.7 | 50.1µM* | -16.7% | -23.6% | ?
Cc1c(-c2ccc(Cl)cc2)[n+](=O)c(-c2ccccc2)cn1[O-] | -0.3% | -4.3 | 4.7% | 2.1% | 43.5% | -11.6%
N#Cc1nc(NCCCCO)nc(Nc2ccccc2)n1 | · | · | -9.0% | · | · | ·
COc1cccc(/C=N/c2oc(-c3ccccc3)cc2C#N)c1O | -49.8%[59 µM] | -7.9 | -35.1%[57.1 µM] | -22.5% | -20.2% | ?
SMILES | G9a inh | PI5P4Ka inh | JMJD2A Tudor | PLK1 PBD block | HP1b chromo inh | BAZ2B block
CCOC(=O)CNC1CC(=O)N(c2cccc(Cl)c2)C1=O (stereo not given) | 10µM* | · | ? | -14.0% | 33.8% | -5.3%
Cc1c(C(=O)N2CCN(c3ccc(F)cc3)CC2)sc2nc3n(c(=O)c12)CCC3 | 10.1% | -19.3 | ? | 21.2µM* | 12.1% | -38.7%
Cc1ccc(CNC(=O)CCn2cc(-c3ccc(C)cc3)nc2-c2ccncc2)cc1 | 44.7µM* | 12.7 | -25.5% | -6.2% | -3.5% | ?
COc1cccc(C(=O)NC(=S)NCc2ccco2)c1 | ? | 5.7 | -13.1%[57.1 µM] | -16.8% | 12.8% | -35.3%
CCNc1oc(-c2ccc(COc3ccc(Cl)cc3)o2)nc1C#N | -28.1%[59 µM] | · | -5.6% | · | 17.8% | -37.2%
CCN(N)C(=S)Nc1ccc(F)cc1 | ? | -0.2 | -25.0% | -8.9% | 19.1% | -17.8%
COc1c(C)cccc1C(=O)NC(=S)Nc1cccc2nsnc12 | 44.7µM* | 0.7 | -2.1% | -23.3% | 36.1% | -20.7%
Cc1ccc(C(=O)NN2C(=O)CSC2=S)cc1 | -15.7%[59 µM] | -1.1 | -28.3% | -5.1% | 19.8% | -27.8%
CCCS(=O)(=O)N1CCCC(C(=O)Oc2ccc(C)c(C)c2)C1 (stereo not given) | 80.8% | 0.8 | -2.0% | -4.8% | 13.1% | 0.6%
COc1ccc(-n2ccn(CC(=O)NCCc3ccccc3)c(=O)c2=O)cc1OC | 4.0%[59 µM] | · | -10.2% | · | 19.0% | ?
COc1ccc(C(=O)Nc2nnc(S(=O)(=O)N(C)c3ccc(C)cc3)s2)cc1 | -8.5%[59 µM] | · | -2.0% | · | 49.0% | ?
Cc1ccc(-c2csc(N3CCN(CCCn4c(-c5ccncc5)nc5ccccc54)CC3)n2)cc1 | 50.1µM* | 15.5 | ? | -6.4% | ? | ?
COC(=O)c1nc(Nc2cc(F)cc(F)c2)nc(NC2CCCC2)n1 | · | · | -13.7% | · | · | ·
CCN(CC)Cc1c(NC(=O)c2ccc(OC)cc2)sc2c1CCCC2 | -8.4%[59 µM] | · | -17.3% | · | 4.6% | -5.4%
CCCNC(=O)C[C@@H]1C[C@H]2c3cc(NC(=O)c4ccc5c(c4)OCO5)ccc3O[C@H]2[C@@H](CO)O1 | · | -6.8 | · | -10.1% | · | ·
CCOC(=O)c1cc(C)nc(SC)c1C#N | 50.1µM* | -0.4 | 12.2% | -7.0% | 67.3% | -1.5%
Clc1ccc(CSc2nnc(NC3=NCCCCC3)s2)cc1 | 23.9% | 0.6 | 51.6% | 2.2% | 110.3% | 32.5%
O=C1/C(=C/c2cccnc2)Oc2cc(OS(=O)(=O)c3ccc(F)cc3)ccc21 | -11.3% | · | 39.8µM* | -16.1% | -7.6% | -28.6%
O=C(Cn1nc(-c2ccco2)ccc1=O)Nc1ccc(Br)cc1 | 25.1µM* | -26.1 | -27.2% | 21.2µM* | ? | ?
Clc1cccc(/C=N/Nc2ncnc3ccccc23)c1 | · | -0.6 | ? | 4.2% | -7.0% | 35.5µM*
